Results reported in PubChem BioAssay (NCI).
The panel holds about 83,000 compounds, 20% with a hit somewhere; the sample as a whole holds those more often.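 Each cell line was grown in a 96-well plate and treated with one concentration of compound for 48 hours. Values below 10 were considered active.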 Unmarked numbers belong to inactive results. Activity calls are given as the source filed them.

Key:
Assay in all cases: NCI-60 one-dose screen, 48 h (100 = growth as untreated, 0 = no growth, -100 = all killed)
Conditions in all cases: 10 µM
NCI-H23 lung = test system: NCI-H23 lung
NCI-H226 lung = test system: NCI-H226 lung
NCI-H322M lung = test system: NCI-H322M lung
HOP-62 NSCLC = test system: HOP-62 NSCLC
NCI-H460 lung = test system: NCI-H460 lung
HOP-92 NSCLC = test system: HOP-92 NSCLC
NCI-H522 lung = test system: NCI-H522 lung
A549/ATCC NSCLC = test system: A549/ATCC NSCLC
786-0 renal = test system: 786-0 renal
COLO 205 colon = test system: COLO 205 colon

SMILES | growth (NCI-H23 lung) | growth (NCI-H226 lung) | growth (NCI-H322M lung) | growth (HOP-62 NSCLC) | growth (NCI-H460 lung) | growth (HOP-92 NSCLC) | growth (NCI-H522 lung) | growth (A549/ATCC NSCLC) | growth (786-0 renal) | growth (COLO 205 colon)
COc1ccc(-c2nc(S(=O)(=O)c3ccc(C)cc3)c(S(=O)(=O)CC(=O)N(C)Cc3ccccc3)o2)cc1 | 44% | 78.7% | 93.1% | 82.1% | 82.6% | 27.2% | -1.9% (active) | 84.9% | 22.2% | 45.9%
CC1(C)CC[C@]2(C(=O)N3CCOCC3)CC[C@]3(C)C(=CC[C@@H]4[C@@]5(C)CC[C@H](NCO)C(C)(C)[C@@H]5CC[C@]43C)[C@H]2C1 | -88.1% (active) | -88.3% (active) | -97.8% (active) | -73.8% (active) | -92.7% (active) | -64.3% (active) | -79.8% (active) | -85.8% (active) | -88.2% (active) | -72.7% (active)
Nc1cc(-c2cccc(C(=O)NCc3ccc4c(c3)OCO4)c2)ccn1 | 88% | 87.3% | 111% | 93.6% | 111% | 89.4% | 84.4% | 99.2% | 96.7% | 131%
O=C(NO)c1ccc(CNc2nc(-c3ccccc3)c3ccccc3n2)cc1 | -49% (active) | 6.26% (active) | 11% | 0.931% (active) | 4.48% (active) | -35.6% (active) | -30.9% (active) | 12.3% | 10.9% | -80.4% (active)
CN(CCO)c1oc(-c2ccccc2)nc1[P+](c1ccccc1)(c1ccccc1)c1ccccc1 | -5.17% (active) | -11.8% (active) | 19.8% | 13.2% | 6.61% (active) | -24.2% (active) | -9.01% (active) | 22.3% | 14.2% | -59.6% (active)
COc1cc(/C=C/C(=O)c2ccc(F)cc2)ccc1Oc1nc(Nc2ccc(F)cc2)nc(N(C)C)n1 | 66.8% | 53.7% | 79.1% | 93.5% | 69.6% | 65.6% | 62.3% | 74.1% | 71% | 118%
CC(=O)Nc1ccc(-n2cnc3cc(-c4ccc(O)cc4)ccc32)cc1F | 49.2% | 9.75% (active) | 52% | 44.4% | 10.5% | 55.1% | -42.7% (active) | 33.8% | 32.4% | -11.4% (active)
Cc1ccc(C(=O)Nc2ccc(-n3c(C)nc4c(cnn4-c4ccccc4)c3=O)cc2)cc1 | 53.6% | 54.8% | 87.3% | 78.8% | 75.4% | 93.3% | 71.2% | 65.8% | 86.1% | 77.4%
c1ccc(C(=C(c2ccc(OCCN3CCCCC3)cc2)c2ccc(OCCN3CCCCC3)cc2)C2CCCC2)cc1 | -81% (active) | -15.5% (active) | 39.8% | -10.9% (active) | -55.4% (active) | -61% (active) | -42.2% (active) | -17.9% (active) | -33.3% (active) | -92.6% (active)
O=c1[nH]c2ccccc2cc1CSc1ccc(Nc2nccc(-c3ccc4c(c3)OCO4)n2)cc1 | 86.1% | 74% | 97.7% | 84% | 83.1% | 78.6% | 96.9% | 76.7% | 84.7% | 71.6%
CN1C(=O)N(C)C2SC(N/N=C/c3ccccc3)=NC21 (stereo not given) | 79.5% | 98.1% | 98.3% | 76.9% | 68.9% | 111% | 60.4% | 72.4% | 82.3% | 92.5%
O=C(Nc1ccc(Cl)c(C(F)(F)F)c1)c1cncc(C#Cc2cnc3ccc(N4CCOCC4)nn23)c1 | -18.7% (active) | -32.8% (active) | 6.5% (active) | 11.1% | 29.3% | -48.6% (active) | -11.3% (active) | 16.1% | -28.5% (active) | 11.9%
COc1ccsc1/C=N/NC(=O)c1[nH]c2ccc(Br)cc2c1-c1ccccc1 | 9.07% (active) | 17.2% | 34.3% | 26.3% | 0.114% (active) | -5.64% (active) | -34.4% (active) | 11.7% | 1.8% (active) | -32.4% (active)
CN1C(=O)/C(=C/c2nccs2)SC1=S | 80.8% | 87.2% | 83.7% | 111% | 91% | 92.4% | 77.7% | 98.5% | 105% | 119%
Cc1noc2c(Cc3ccccc3)nn(CC(=O)N/N=C/c3ccc(F)cc3)c(=O)c12 | 78.4% | 29% | 84.6% | 14.7% | 28.9% | -12.7% (active) | 85.8% | 45.3% | -2.13% (active) | 72.5%
COc1cc(C2CC(c3ccc(C)cc3)=Nc3c(N)nc(N)nc3N2)ccc1Oc1nc(Nc2ccc(F)cc2)nc(N(C)C)n1 (stereo not given) | 73% | 61.4% | 86.6% | 93.9% | 37.7% | 9.32% (active) | 87.3% | 88.1% | 50.4% | 48.1%
COc1ccc(/C=N/N=C(\C)c2ccc3c(c2)Nc2ccccc2S3)cc1O | 35.9% | 49.2% | 71.2% | 80.1% | 41.1% | 74.1% | 48.3% | 63.9% | 73.9% | 99.9%
O=C1Nc2cc(Cl)ccc2/C1=C/c1ccc(OCc2ccc(Br)cc2F)cc1 | -68.8% (active) | -70.6% (active) | 5.43% (active) | -79.7% (active) | -81.5% (active) | -43.4% (active) | -52.5% (active) | -75.2% (active) | -88.7% (active) | -43% (active)
COc1cc2c(c(OC)c1OC)C(=O)CC(c1cccc(NC(=O)c3cccc(N)c3)c1)O2 (stereo not given) | 91.1% | 86.7% | 91% | 100% | 79.2% | 74% | 61% | 85.3% | 91.9% | 102%
COc1cc(/C=C/C(=O)c2ccc(NC(=O)CN3C(=O)NC(C)(c4ccccc4)C3=O)cc2)cc(OC)c1OC (stereo not given) | 15.6% | 1.44% (active) | 56.5% | 33.3% | 2.48% (active) | 85% | 32.8% | 18.5% | 27.5% | 11.9%
O=C(c1ccc(Cl)cc1)C1[C@H](c2ccccc2Br)[C@@H](c2ccccc2)NC12C(=O)Nc1ccc(Br)cc12 (stereo not given in full) | 3.35% (active) | 12.5% | 41.6% | 31.2% | 2.66% (active) | 4.57% (active) | -24.4% (active) | 0.826% (active) | -2.24% (active) | -49.6% (active)
O=c1[nH]c2ccccc2cc1CSc1ccc(Nc2nccc(-c3ccc(C(F)(F)F)cc3)n2)cc1 | 35.3% | -27.2% (active) | 23.8% | -14% (active) | 2.12% (active) | -1.46% (active) | 28.3% | -16.8% (active) | -49.7% (active) | 18%
